Consider 7 compounds from PubChem BioAssay (Tox21).

Assay [1] is described as follows: qHTS assay to identify small molecule agonists of H2AX (AID 1224845; active means well fitted activation curve with a large enough effect in the signal ratio in the repeat runs, not every such curve was filed as active; the % refers to the signal ratio). Summed up:
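Phospho-H2AX Ser139 measured by HTRF (ex 320 nm; em 665 and 620 nm) after 24 hr antibody incubation. Compounds, 15 concentrations, 0.76% DMSO, were applied to CHO-K1 cells for 3hr at 37C before lysis.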
Background: In qHTS, concentration-response curves come from the screen itself.

A short description of assay [2]: qHTS assay to identify small molecule agonists of the hypoxia (HIF-1) signaling pathway (AID 1224846; active means well fitted activation curve with a large enough effect in the signal ratio in the repeat runs, not every such curve was filed as active; the % refers to the signal ratio). The essentials:
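Steps: seed ME-180 HRE-bla cells (2,000/well, 0.5% dialyzed FBS); incubate 5 hrs at 37C; pin-transfer compounds or DMSO; incubate 17 hrs; add LiveBLAzer B/G substrate CCF4-AM; measure reporter activation by FRET.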

A short description of assay [3]: qHTS assay to identify small molecule agonists of H2AX - cell viability counter screen (AID 1224847; calls by dose curve; further: nearly all actives have a fitted effect of over 30% in size; further: potency means the concentration at half of the fitted maximal effect). Summed up: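 We seed wild-type CHO-K1 cells overnight, treat them for 3 hr at 37C with compounds in 15-concentration series, and quantify remaining viability by CellTiter-Glo luminescence.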
Assay [4] can be described thus: qHTS assay to identify small molecule antagonists of the estrogen related receptor (ERR) signaling pathway from Tox21 library (AID 1224848). Further: nearly all actives have a fitted effect of over 50% in size. Further: potency means the concentration at half of the fitted maximal effect. The essentials: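 Antagonist-mode screen of the Tox21 10K library in an NTP-provided ERR reporter cell line; 18 h compound exposure at 37 C, luminescence measured with ONE-Glo.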
The nature of assay [5]: qHTS assay to identify small molecule agonists of the estrogen related receptor (ERR) signaling pathway from Tox21 library (AID 1224849; calls by dose curve; further: nearly all actives have a fitted effect of over 15% in size). The conditions noted are these: ERR reporter cell line, ONE-Glo luciferase, 18 h; at 92.4 µM (top of the series) unless noted. The essentials: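 Agonist signal is luciferase luminescence from an ERR reporter cell line treated 18 h at 37 C with DMSO-dissolved compounds, read 30 min after ONE-Glo addition at room temperature.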

The nature of assay [6]: qHTS RealTime-Glo MT Cell Viability Assay in HepG2 cells - 24 hour (AID 1224867). Further: nearly all actives have a fitted effect of over 50% in size. Summed up: (§1)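 HepG2 suspension premixed with RealTime-Glo reagents is plated at 600 cells per well and left 5 h at 37 C/5% CO2. Compounds in DMSO then go in, and bioluminescence reflecting viable cell number is recorded over 40 h.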
Assay [7] can be described thus: qHTS RealTime-Glo MT Cell Viability Assay in HEK293 cells - 32 hour (AID 1224868). Further: nearly all actives have a fitted effect of over 50% in size. Further: potency means the concentration at half of the fitted maximal effect. The essentials: (§2)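 Reads taken at 0, 8, 16, 24, 32 and 40 h from the same wells. HEK293 cells (600/well) carried RealTime-Glo reagents from seeding, with compound added after a 5 h settle at 37 C.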
Assay [8] can be described thus: A CellTox Green Cytotoxicity Assay to monitor cytotoxicity in HEK293 cells - 0 hour (AID 1224869). Further: nearly all actives have a fitted effect of over 50% in size. Summed up: (§3)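 Cytotoxicity was tracked continuously in HEK293 cells by a DNA-binding dye excluded from viable cells. Compounds were transferred in DMSO 5 h after seeding; fluorescence was recorded at intervals up to 40 h.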
Assay [9] is described as follows: A CellTox Green Cytotoxicity Assay to monitor cytotoxicity in HEK293 cells - 40 hour (AID 1224871). Further: nearly all actives have a fitted effect of over 45% in size. Further: potency means the concentration at half of the fitted maximal effect. Summed up:
as §3

Assay [10] can be described thus: qHTS RealTime-Glo MT Cell Viability Assay in HEK293 cells - 16 hour (AID 1224872). Summed up:
as §2

Assay [11] in a line: qHTS RealTime-Glo MT Cell Viability Assay in HepG2 cells - 8 hour (AID 1224873). Further: nearly all actives have a fitted effect of over 55% in size. Summed up:
(§4)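 Real-time viability: cells seeded at 600 per well together with NanoLuc and cell-permeant prosubstrate, compounds added after 5 h incubation. Luminescence tracked at 0, 8, 16, 24, 32 and 40 h of exposure.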

Assay [12] in a line: qHTS RealTime-Glo MT Cell Viability Assay in HEK293 cells - 40 hour (AID 1224874). Further: nearly all actives have a fitted effect of over 50% in size. Further: potency means the concentration at half of the fitted maximal effect. The note with it: RealTime-Glo luminescence; max response: active compounds read low. The essentials: (§5)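 Nonlytic bioluminescent viability monitoring. HEK293 at 600 cells/well with reagent; 5 h settle; compound transfer by pintool; plates held at 37 C and read at set time points.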
The nature of assay [13]: A CellTox Green Cytotoxicity Assay to monitor cytotoxicity in HEK293 cells - 24 hour (AID 1224875). Further: nearly all actives have a fitted effect of over 45% in size. Summed up:
as §3

Assay [14] is described as follows: A CellTox Green Cytotoxicity Assay to monitor cytotoxicity in HepG2 cells - 16 hour (AID 1224876). Further: nearly all actives have a fitted effect of over 45% in size. Summed up: (§6)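 Real-time, homogeneous cytotoxicity readout: dead-cell DNA staining by CellTox Green in HepG2 monolayers, fluorescence measured at timed intervals up to 40 h of continuous compound exposure.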
Assay [15] is described as follows: qHTS RealTime-Glo MT Cell Viability Assay in HepG2 cells - 32 hour (AID 1224877). Further: nearly all actives have a fitted effect of over 55% in size. Summed up:
as §1

Assay [16] in a line: A CellTox Green Cytotoxicity Assay to monitor cytotoxicity in HepG2 cells - 24 hour (AID 1224878). Further: nearly all actives have a fitted effect of over 45% in size. The essentials: as §6
The nature of assay [17]: A CellTox Green Cytotoxicity Assay to monitor cytotoxicity in HepG2 cells - 40 hour (AID 1224879). Further: nearly all actives have a fitted effect of over 40% in size. Further: potency means the concentration at half of the fitted maximal effect. The essentials:
as §6

Assay [18] can be described thus: qHTS RealTime-Glo MT Cell Viability Assay in HEK293 cells - 0 hour (AID 1224880). The essentials: as §5
Assay [19] is described as follows: A CellTox Green Cytotoxicity Assay to monitor cytotoxicity in HEK293 cells - 32 hour (AID 1224881). Further: nearly all actives have a fitted effect of over 40% in size. The essentials:
as §3

Assay [20] in a line: qHTS RealTime-Glo MT Cell Viability Assay in HepG2 cells - 40 hour (AID 1224870). Further: nearly all actives have a fitted effect of over 50% in size. The essentials: as §4

Values without a mark were called inactive. Results filed as inconclusive are left out. Calls of active or inactive are those of the source. Unless noted, the call rests on the fitted dose curve; in most records, active means well fitted curve in the direction sought with a large enough effect in the repeat runs; inconclusive means weak or mixed curves; inactive means no such curve, though single readings can be large; an effect the other way counts as inactive or inconclusive.
On the % scale 0 is the no-effect control and ±100 the full control effect.

With `CCC(Cl)CCl` (stereo not drawn), the Potency result in assay [1], in [3], in [4], in assay [6], in assay [7] and in assay [8] was “inactive” throughout. For the same compound, the Potency result in assay [9], in [10], in [11], in assay [13], in [14] and in assay [15] was “inactive” throughout. The Potency result in assay [16], in [17], in assay [18] and in assay [19] was “inactive” each time. Moreover, in assay [2], the compound was classed as inactive. Further, the activity change, positive = activation in assay [5] was -1.76%. Further, the max response in assay [12] was 2.27%.

Consider `CN1C(=O)NC(=O)C(C)(C2=CCCCC2)C1=O` (stereo not drawn), for which the Potency entry in assay [1], in [3], in assay [6], in assay [7], in [8] and in assay [20] was “inactive” throughout. Also, the Potency result in assay [9], in assay [10], in [11], in [13], in assay [14] and in assay [15] was “inactive” in each case. In addition, the Potency entry in assay [16], in assay [17], in assay [18] and in assay [19] was “inactive” throughout. In addition, in [2], the compound was called inactive. Moreover, in [12], the max response is 11.8%.

As for `CC(C)=CCOc1c2occc2cc2ccc(=O)oc12`, the Potency result in assay [1], in [3], in assay [4], in [7], in assay [8] and in assay [9] was “inactive” in each case. In addition, the Potency entry in assay [10], in assay [13], in assay [14], in [15], in [16] and in assay [17] was “inactive” throughout. Besides, the Potency entry in [18] and in assay [19] was “inactive” in each case. Besides, the compound was classed as inactive in assay [2]. Moreover, in [5], the activity change, positive = activation is -9.71% [at 42.5 µM].

As for `N#Cc1cc(I)c(O)c(I)c1`, the Potency entry in [1], in [6], in assay [8], in assay [20], in [11] and in assay [13] was “inactive” in each case. The Potency entry in [14], in [15], in [16], in [17], in assay [18] and in assay [19] was “inactive” each time. Moreover, in assay [2], the result was inactive. The results for the Potency in assay [3] and in assay [4] were 28.4 µM (active) and 24.3 µM (active), respectively. In addition, the activity change, positive = activation in assay [5] is -66.8%.

Regarding `O=[Se]=O`, the Potency entry in [1], in assay [3], in assay [6], in assay [8], in assay [10] and in assay [11] was “inactive” in each case. For the same compound, the Potency entry in [13], in assay [14], in assay [16] and in [18] was “inactive” throughout. Moreover, the compound was called inactive in [2]. Also, the Potency is 30.4 µM (active) in assay [4]; 17.3 µM (active) in assay [7]; 24.4 µM (active) in assay [9]; 17.3 µM (active) in assay [12]; 19.4 µM (active) in [17]. In addition, the activity change, positive = activation in assay [5] was -51.4% [at 42.5 µM].

On to `CC(=O)NC1CCSC1=O` (stereo not drawn), for which the Potency entry in assay [1], in assay [3], in assay [4], in assay [6], in assay [7] and in assay [8] was “inactive” each time. The Potency result in assay [9], in assay [10], in assay [11], in assay [13], in [14] and in assay [15] was “inactive” in each case. Besides, the Potency result in assay [16], in assay [17], in [18] and in assay [19] was “inactive” throughout. Moreover, in assay [2], the call was inactive. Also, the activity change, positive = activation in [5] is 1.16% [at 42.5 µM]. Besides, the max response in assay [12] was -1.76%.

Regarding `N#CCc1ccccc1`, the Potency result in assay [1], in assay [3], in assay [6], in assay [7], in assay [8] and in [20] was “inactive” in each case. Also, the Potency result in [9], in [10], in [11], in [13], in assay [14] and in assay [15] was “inactive” each time. For the same compound, the Potency result in assay [16], in [17], in assay [18] and in [19] was “inactive” in each case. The outcome in assay [2] was inactive. For the same compound, the max response in assay [12] was 2.97%.
